Tests used:
Assay in all cases: protein domain microarray probed with biotinylated miRNA; Domain array: 20 mM Tris-HCl pH 7.4, 200 mM KCl, 0.2 mM EDTA, 0.05% NP40, 2 ug/ul heparin, overnight 4 C. ORF array: PBS pH 7.0 with RNase inhibitor, 100 ng RNA; high values mean tight binding
Settings in all cases: ssRNA
[1] = target: RBM8A (Homo sapiens, UniProt Q9Y5S9)
[2] = target: T1, PGC-1 alpha (Homo sapiens, UniProt Q9UBK2)
T1 sequence: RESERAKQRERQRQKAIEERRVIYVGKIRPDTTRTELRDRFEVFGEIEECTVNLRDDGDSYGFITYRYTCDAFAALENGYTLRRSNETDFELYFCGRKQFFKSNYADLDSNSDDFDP

[3] = target: T2, NOVA1(3) (Homo sapiens, UniProt P51513)
T2 sequence: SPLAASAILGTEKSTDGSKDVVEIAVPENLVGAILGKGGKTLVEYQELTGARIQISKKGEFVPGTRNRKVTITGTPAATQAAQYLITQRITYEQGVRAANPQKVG

[4] = target: T3, SFRS2 (Homo sapiens, UniProt Q01130)
T3 sequence: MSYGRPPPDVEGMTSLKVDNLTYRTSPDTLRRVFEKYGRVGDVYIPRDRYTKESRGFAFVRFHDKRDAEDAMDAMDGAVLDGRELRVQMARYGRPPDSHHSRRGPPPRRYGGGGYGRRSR

[5] = target: T4, STRBP(2) (Homo sapiens, UniProt Q96SI9)
T4 sequence: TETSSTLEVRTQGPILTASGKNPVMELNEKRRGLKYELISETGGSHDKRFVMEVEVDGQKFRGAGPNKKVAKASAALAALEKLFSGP

[6] = target: T5, KHDRBS3 (Homo sapiens, UniProt O75525)
T5 sequence: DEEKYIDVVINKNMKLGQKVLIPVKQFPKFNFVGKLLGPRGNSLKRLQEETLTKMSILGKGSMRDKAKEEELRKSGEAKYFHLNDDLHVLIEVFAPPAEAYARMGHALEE

[7] = target: T6, PGC-1 beta (Homo sapiens, UniProt Q86YN6)
T6 sequence: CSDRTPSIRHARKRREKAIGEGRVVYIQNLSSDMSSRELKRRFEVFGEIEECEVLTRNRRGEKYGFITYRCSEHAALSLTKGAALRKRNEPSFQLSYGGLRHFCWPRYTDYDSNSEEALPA

[8] = target: hnRNP E2(3) (Homo sapiens, UniProt Q15366)
Chain of hnRNP E2(3) (Q15366 269-365): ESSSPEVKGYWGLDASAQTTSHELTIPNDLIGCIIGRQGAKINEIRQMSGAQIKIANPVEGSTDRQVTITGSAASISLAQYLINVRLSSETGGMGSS

[9] = target: T7, RBM12(1-2) (Homo sapiens, UniProt Q9NTZ6)
T7 sequence: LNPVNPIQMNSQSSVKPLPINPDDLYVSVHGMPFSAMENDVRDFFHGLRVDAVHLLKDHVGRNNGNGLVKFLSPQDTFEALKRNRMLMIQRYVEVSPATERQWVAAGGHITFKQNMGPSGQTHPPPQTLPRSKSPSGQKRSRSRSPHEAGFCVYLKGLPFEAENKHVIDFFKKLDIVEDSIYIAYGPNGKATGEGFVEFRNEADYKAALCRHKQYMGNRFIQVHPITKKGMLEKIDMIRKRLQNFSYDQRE

[10] = target: RBMY1F (Homo sapiens, UniProt Q15415)
Chain of RBMY1F (Q15415 1-110): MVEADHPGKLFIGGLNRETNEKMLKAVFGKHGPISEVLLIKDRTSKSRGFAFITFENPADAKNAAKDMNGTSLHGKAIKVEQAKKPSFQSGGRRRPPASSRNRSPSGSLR

Row | Sequence | binding signal [1] | binding signal [2] | binding signal [3] | binding signal [4] | binding signal [5] | binding signal [6] | binding signal [7] | binding signal [8] | binding signal [9] | binding signal [10]
1 | AGAGGUAGUAGGUUGCAUAGUU | 530 ± 30.3 fluorescence intensity | 50.4 ± 6.92 fluorescence intensity | 1990 ± 38.5 fluorescence intensity | 1507 ± 5.18 fluorescence intensity | 38.5 ± 2.51 fluorescence intensity | 26.3 ± 5.34 fluorescence intensity | 196 ± 13.5 fluorescence intensity | 21.7 ± 1.28 fluorescence intensity | 1270 ± 68.8 fluorescence intensity | 2241 ± 17.4 fluorescence intensity
2 | UGAGGUAGUAGGUUGUAUAGUU | 23.6 ± 8.27 fluorescence intensity |  | 39 ± 1.15 fluorescence intensity | 464 ± 35 fluorescence intensity |  | 21.1 ± 1.79 fluorescence intensity | 45.6 ± 6.99 fluorescence intensity | 23.4 ± 0.594 fluorescence intensity | 321 ± 62.5 fluorescence intensity | 1000 ± 19 fluorescence intensity
3 | UGAGGUAGUAGGUUGUGUGGUU | 492 ± 15.8 fluorescence intensity | 72.3 ± 6.39 fluorescence intensity | 202.3 ± 0.523 fluorescence intensity | 1219 ± 7.53 fluorescence intensity | 83.8 ± 5.54 fluorescence intensity | 28.2 ± 0.368 fluorescence intensity | 385 ± 12.8 fluorescence intensity | 20.3 ± 0.735 fluorescence intensity | 1210 ± 36.7 fluorescence intensity | 1478 ± 10.7 fluorescence intensity
4 | UGAGGUAGUAGGUUGUAUGGUU | 462 ± 23.2 fluorescence intensity | 61.6 ± 8.6 fluorescence intensity | 111 ± 7.91 fluorescence intensity | 1110 ± 31.5 fluorescence intensity | 56.6 ± 5.37 fluorescence intensity | 22.9 ± 1.58 fluorescence intensity | 260 ± 19.3 fluorescence intensity | 20.2 ± 0.297 fluorescence intensity | 1230 ± 64.3 fluorescence intensity | 1430 ± 254 fluorescence intensity
5 | UAGCUUAUCAGACUGAUGUUGA |  |  | 126.9 ± 0.87 fluorescence intensity | 480 ± 21.9 fluorescence intensity |  |  |  | 20.9 ± 1.85 fluorescence intensity | 271 ± 62.1 fluorescence intensity | 865 ± 36.1 fluorescence intensity
6 | CAGUGCAAUGAUGAAAGGGCAU | 194 ± 11.7 fluorescence intensity | 52.5 ± 18.4 fluorescence intensity | 735.5 ± 6.54 fluorescence intensity | 1100 ± 38.7 fluorescence intensity |  | 23.5 ± 3.87 fluorescence intensity | 78.9 ± 4.49 fluorescence intensity | 21.9 ± 0.262 fluorescence intensity | 873 ± 45.6 fluorescence intensity | 1404 ± 5.42 fluorescence intensity

— paper PMC11574364
